Assay results as given in PubChem BioAssay (NCI).
Compounds without any hit were thinned out: in the full panel of roughly 83,000, 20% have a hit.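 Method: cells in 96-well plates; compound added at one concentration; 48 h incubation; percent growth measured; values under 10 scored active.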 Values without a mark were called inactive. Active and inactive are the calls of the source.

The molecules below were run on HL-60(TB) leukemia (assay: NCI-60 one-dose screen, 48 h (100 = growth as untreated, 0 = no growth, -100 = all killed)). Settings: 10 µM unless noted.

Row | SMILES | growth
1 | CSc1[nH]c(=O)ncc1F | 106%
2 | CC(=O)Oc1ccc(C)cc1C | 95%
3 | N#Cc1c(-c2ccccc2)nc(SCc2nnc(-c3ccc(Cl)cc3)o2)[nH]c1=O | 92.2%
4 | C=C1C[C@H](O)[C@H](Br)C(C)(C)[C@@]12CCC(C)=C(Cl)C2 | -8.6% (active)
5 | COc1ccc2nc(-c3ccc(-n4cncc4-c4ccc(OC)c(N)c4)cc3)sc2c1 | 80.7%
6 | Clc1ccc(-c2nnc(-c3cccc4ccccc34)o2)cc1 | 112%
7 | COc1cc(C2C(C#N)=C(N)OC3=C2C(=O)c2ccccc2C3=O)cc(OC)c1O (stereo not given) | 90.9%
8 | O=C(N1CCC(CN=c2cc3n(-c4ccc(Cl)cc4)c4ccccc4nc-3cc2Nc2ccc(Cl)cc2)CC1)N1CC1 | -73.3% (active)
9 | CCOC(=O)c1cnc2c(C)cc(C)cc2c1NCCCN(C)C | 9.86% (active)
10 | O=S1(=O)CCN(Cc2ccccc2)CC1 | 108%
11 | COc1ccc(-c2cc(-c3cc(OC)c(OC)c(OC)c3)c(C#N)c(N3CCOCC3)n2)cc1O | -31.8% (active)
12 | Cc1[nH]c(-c2nc3ccccc3[nH]2)c(C)c1C(=O)N1CCOCC1 | 111%
13 | C=C1C(=O)O[C@H]2[C@H]1CC/C(COC(=O)CCCc1c[nH]c3ccccc13)=C\CC[C@@]1(C)O[C@@H]21 | 2.97% (active)
14 | O=c1c2cc(F)ccc2sc2c(NCCCN3CCCC3)nc3ccccc3c12 | 13.9%
15 | CCc1ccccc1C(=O)N(CC)CC | 95.1%
16 | CC(C)(C)c1cc(Br)cc(C(C)(C)C)c1O | 94.1%
17 | C[C@H](NC(=O)c1snnc1C1CC1)c1c(F)cccc1Cl | 146%
18 | Cc1ccc(Cc2cnc(NC(=O)c3cc(C)oc3C)s2)cc1 | 79.1%
19 | CCOC(=O)c1ccc(Nc2ncnc3ccc(NC(=O)c4ccccc4)cc23)cc1 | 69.9%
20 | O=C(Cc1ccc(F)c(Cl)c1)Nc1cc(C2(C(F)(F)F)CC2)nn1CC1CCCCC1 | 14.8%

Row | SMILES | growth
21 | CCCCCCCCCN1C(=O)/C(=c2\sc3n(c2=O)C2C(NN=3)N(CC)C(=O)N2CC)c2ccccc21 (stereo not given) | 84.1%
22 | O=C(Nc1cccc(N=Cc2c(O)ccc3ccccc23)c1)c1ccccc1 | 109%
23 | N#Cc1ccc(O)c(C2=NCC(Cc3ccccc3)O2)c1 (stereo not given) | 44%
24 | O=c1oc2ccc(Cl)cc2c(=O)n1-c1ccc(I)cc1F | -46.3% (active)
25 | CCN1CCN(C(=O)[C@@]2(C)CC[C@]3(C)CC[C@]4(C)C(=CC(=O)[C@@H]5[C@@]6(C)CC[C@H](OC7C[C@@H](O)[C@@H](O)C(C)O7)C(C)(C)[C@@H]6CC[C@]54C)[C@@H]3C2)CC1 (stereo not given in full) | -57.2% (active)
26 | CSc1nnc(C2=CC(=O)c3ccccc3C2=O)n1-c1ccccc1 | 4.64% (active)
27 | O=C(Nc1ccc(C(=O)/C=C/c2ccc(N3CCOCC3)cc2)cc1)Nc1ccc([N+](=O)[O-])cc1 | 70.6%
28 | CN(C)c1ccc(N=C2C=CC(=O)c3ccccc32)cc1 | 82.2%
29 | O=C1C(Br)=C(c2ccccc2)C(=O)C(Br)=C1c1ccccc1 | 78.6%
30 | Cn1cc(-c2csc(-c3cn(CCCN4CCCCC4)c4ccccc34)n2)c2cccnc21 | -65.2% (active)
31 | Nc1ccc(Sc2ccc3c4c2cccc4c(=O)n2c4ccccc4nc32)cc1 | 18.2%
32 | N[C@@H]1CCCN(c2c(/C=C3\SC(=O)NC3=O)cccc2-c2ccccc2)C1 | 26.5%
33 | Cc1cc(C)c(O)c(CNCCCNCc2cc(C)cc(C)c2O)c1 | 48.6%
34 | C=C1N(C)c2ccc(Cl)cc2C1(C)C | 6.42% (active)
35 | Clc1nc(Cl)c2ncn(CC#CCn3cnc4c(Cl)nc(Cl)nc43)c2n1 | -58.3% (active)
36 | COc1ccc2c(c1)CCCC21C(=O)Nc2c(Cl)cccc21 (stereo not given) | 33.9%
37 | CN1CCN(Cc2ccc(NC(=O)c3[nH]ncc3Nc3ncnc4c3CCC4)cc2)CC1 | -22.1% (active)
38 | FC(F)(F)Oc1cccc(-c2cc(NCCCCCCNc3cc(-c4cccc(OC(F)(F)F)c4)nc4ccc(N5CCCC5)cc34)c3cc(N4CCCC4)ccc3n2)c1 | 21.7%
39 | COc1cc(CO)cc2cc3ccccc3nc12 | 101%
40 | O=C(Nn1c(NCC(=O)N2c3ccccc3Sc3ccccc32)nnc1-c1ccc(O)cc1)c1ccccc1 | 98.6%
